Compound activity (PubChem)
Sampled rows, rich in hits. Any-hit rate of the full collection: about 2.5%.
ASK1 inh = human ASK1 kinase inhibition, primary screen. Q99683. 0.99% of 22,000 active. inhibition, % at 7.44 µM. AlphaScreen MKK6 phosphorylation by ASK1, luminescence; in the data active means inhibition above about 35%
ULK1 inh = inhibitors of human ULK1 kinase; AlphaScreen Atg13 phosphorylation by ULK1, luminescence; inhibition, % at 5.96 µM; 1.9% of 30,000 active; AID 1259251; in the data active means inhibition above about 43%
TruHits interf = AlphaScreen optical interference dose response, ASK1 counter-screen; shares compounds with ASK1 inh; AlphaScreen TruHits beads, signal interference counterscreen; IC50, µM; 20% of 220 active;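 active means IC50 of 10 µM or lower in the counterscreen; inactive means IC50 above 10 µM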;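 further: loss of AlphaScreen light from TruHits beads alone with no ASK1 enzyme present; potency of signal reduction so a low IC50 flags an assay artifact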
Numbers stand for hits; 0 = inactive; - = no result shown.

SMILES | ASK1 inh | ULK1 inh | others
FC(F)(F)c1ccc(Cn2cnc3c(Nc4ccc5c(c4)OCO5)nc(Nc4ccc(N5CCOCC5)cc4)nc32)cc1 | 62.1 | 0 | TruHits interf=0
Cc1cc(C)n(-c2cc(N/N=C/c3cc(Br)ccc3O)nc(C)n2)n1 | - | 0
c1ccc(-n2cnc3c(NCc4cccnc4)nc(Nc4ncccn4)nc32)cc1 | 0 | 0
CC(=O)c1nc(Nc2ccc(-n3cnc(C)n3)cc2)ncc1Cl | 0 | 0
O=C(NC1CCN(Cc2ccccc2)CC1)c1csc(-c2ccc(N3CCOCC3)nc2)n1 | 0 | 0
COc1cc(Nc2ccnc(-c3ccc(C(=O)NC4CC4)cc3)n2)cc(OC)c1OC | 0 | 45
CC(C)n1c(Nc2ccc(-n3ccnc3)cc2)nc2c(NCCOc3ccccc3)ncnc21 | 0 | 0
O=C(c1cccc(Nc2nccc(-c3ccc4nc(C5CC5)[nH]c(=O)c4c3)n2)c1)N1CCCC1 | 0 | 80
CCN(CC)c1nc(NCCN2CCOCC2)nc(Nc2ccc(-n3ccnc3)cc2)n1 | 0 | 0
COc1cc2nc(Nc3ccc(N4CCOCC4)cc3)nc(Nc3ccc4c(c3)OCO4)c2cc1OC | 54.0 | 0 | TruHits interf=4.84
Cn1ccc2cc(-c3cc(Nc4ccc(N5CCOCC5)cc4)nc(N)n3)ccc21 | 46.3 | 0 | TruHits interf=0
Oc1ccc(CCNc2nc(NC3CCN(Cc4ccccc4)CC3)nc3c2ncn3Cc2ccc(C(F)(F)F)cc2)cc1 | 38.9 | 0 | TruHits interf=0
COc1cc2nc(Nc3ccccc3)nc(NCc3ccccc3)c2cc1OC | 0 | 0
Cc1nc(-c2cccnc2)cc(N2CCN(c3ccccn3)CC2)n1 | - | 0
c1ccc(OCCNc2nc(NCCN3CCOCC3)nc3c2ncn3C2CCCCC2)cc1 | 0 | 0
CN(C)C(=O)CCSc1cc(-c2cn[nH]c2)ccc1NC(=O)[C@H]1Cc2ccccc2CN1 | 0 | 0
O=C(NC1CC1)c1cccc(Nc2cnccn2)c1 | 0 | 0
Cc1nn(C)c(C)c1-c1ccc(C(=O)NCCOc2ccccc2)s1 | 0 | 0
CC(C)n1cnc2c(Nc3ccc(Oc4ccccc4)cc3)nc(N3CCc4ccccc4C3)nc21 | 0 | 0
c1ccc(CN2CCC(Nc3nc(Nc4ccccc4)nc4c3ncn4-c3ccsc3)CC2)cc1 | 0 | 0
CCCNc1nc(NCCCN2CCCC2=O)nc2c1ncn2-c1ccccc1 | 0 | 0
O=C(Nc1ccc(N2CCOCC2)cc1)c1csc(Nc2ccc(N3CCOCC3)cc2)n1 | 0 | 0
COc1ccc(-c2nc(Nc3ccccc3)c3ncn(Cc4ccc(C(F)(F)F)cc4)c3n2)cc1 | 0 | 0
Oc1ccc(CCNc2nc(Nc3ccc(-n4ccnc4)cc3)nc3nc[nH]c23)cc1 | 0 | 50
c1ccc(Nc2ccnn2-c2ccnc(Nc3ccc(N4CCOCC4)cc3)c2)cc1 | 0 | 0
SMILES | ASK1 inh | ULK1 inh | others
Cc1cc(Nc2ccc(N3CCOCC3)cc2)nc(Nc2cccc(N(C)C)c2)n1 | 41.2 | 0 | TruHits interf=0
COc1ccc(-c2nc(NCc3cccnc3)c3[nH]cnc3n2)cn1 | 0 | 0
Oc1ccc(CCNc2nc(Nc3ccccc3)nc3nc[nH]c23)cc1 | 0 | 0
COc1cc2nc(NCc3ccc4c(c3)OCO4)nc(Nc3ccc(N4CCOCC4)cc3)c2cc1OC | 51.0 | 0 | TruHits interf=6.26
CC(=O)Nc1ccc(S(=O)(=O)NC(CC(C)C)C(=O)O)cc1 (stereo unspecified) | - | 0
COc1ccc(CCNc2nc(Nc3ccc4ncccc4c3)ncc2C)cc1 | 0 | 0
Cc1sc2ncnc(N3CCC(C(=O)O)CC3)c2c1C | - | 0
c1ccc(OCCNc2nc(Nc3ccc(-n4ccnc4)cc3)nc3c2ncn3C2CCCCC2)cc1 | 48.9 | 0 | TruHits interf=0
CC(=O)Nc1ccc(Nc2nc(-c3cccc(C(C)=O)c3)nc3c2ncn3C(C)C)cc1 | 0 | 0
Cc1ncn(-c2ccc(Nc3ncc(Cl)c(-c4cn[nH]c4)n3)cc2)n1 | 0 | 72.6
c1cc2[nH]ncc2cc1NC1CCNC1 (stereo unspecified) | 0 | 0
CC(C)n1cnc2c(NCCOc3ccccc3)nc(N3CCN(Cc4ccc5c(c4)OCO5)CC3)nc21 | 0 | 0
Cc1cnc(Nc2ccc(-n3ccnc3)cc2)nc1NCCOc1ccccc1 | 0 | 0
Clc1cnc(Nc2ccc(-n3cnc(N4CCOCC4)n3)cc2)nc1-c1cn[nH]c1 | 0 | 77.2
Cc1ncn(-c2ccc(Nc3ncc4cccc(-c5nccs5)c4n3)cc2)n1 | 0 | 50.2
c1cnc2ccc(Nc3nc(Nc4ccc(N5CCOCC5)cc4)c4[nH]cnc4n3)cc2c1 | 41.0 | 0 | TruHits interf=0
FC(F)(F)c1ccc(Cn2cnc3c(Nc4ccc(N5CCOCC5)cc4)nc(N4CCN(c5ccccn5)CC4)nc32)cc1 | 38.0 | 0 | TruHits interf=0
O=C(NCCOc1ccccc1)c1csc(NCc2ccc3c(c2)OCO3)n1 | 0 | 0
O=C1CCCN1CCCNc1cc(NCCO)ncn1 | 0 | 0
O=C(Nc1ccc(Br)cc1)c1c(O)cccc1O | - | 0
FC(F)(F)c1ccc(Cn2cnc3c(Nc4ccc(N5CCOCC5)cc4)nc(NC4CCN(Cc5ccccc5)CC4)nc32)cc1 | 36.6 | 0 | TruHits interf=0
COc1cc2nc(Nc3ccc(-n4ccnc4)cc3)nc(Nc3ccc(NC(C)=O)cc3)c2cc1OC | 0 | 0
Cn1nccc1Nc1nc(C(=O)Nc2ccccc2)cs1 | 0 | 0
c1ccc(CN2CCC(Nc3nc(Nc4ccc(N5CCOCC5)cc4)nc4c3ncn4-c3ccsc3)CC2)cc1 | 42.6 | 0 | TruHits interf=9.26
CC(C)[C@@H](O)C(=O)N[C@H]1CC[C@@H](C(=O)Nc2ccc3[nH]ncc3c2)C1 | 0 | 0
SMILES | ASK1 inh | ULK1 inh | others
CC(C)N(CCNC(=O)Cc1cn(-c2ccc(Nc3ccccc3)nn2)c2ccccc12)C(C)C | 0 | 0
O=C1CCCN1CCCNc1nc(N2CCN(c3ccccn3)CC2)nc2c1ncn2-c1ccsc1 | 0 | 0
Cc1cnc(Nc2ccncn2)nc1N | 0 | 0
COc1ccc(CCNc2cc(-c3ccc(OC)nc3)ncn2)cc1 | 0 | 0
COc1ccc(CCNc2ccnc(Nc3ccc(N4CCOCC4)cc3)n2)cc1 | 42.5 | 0 | TruHits interf=0
O=C(NCCOc1ccccc1)c1cccc(Nc2ccccn2)n1 | 0 | 0
Oc1ccc(CCNc2nc(Nc3ncccn3)nc3nc[nH]c23)cc1 | 0 | 0
COc1cc(NC(=O)c2ccc3nc(-c4ccc(N5CCOCC5)nc4)sc3c2)cc(OC)c1OC | 0 | 0
c1ccc(Nc2ccnc(Nc3nccc4ccccc34)n2)cc1 | 0 | 0
Cc1nc2cc(-c3ccnc(Nc4cccc(C(=O)NC(C)C)c4)n3)ccc2c(=O)n1C1CC1 | 0 | 0
O=C(c1cc(O)c(O)c(O)c1)c1ccc(O)c(O)c1O | - | 83
COc1cc(Nc2ncnc3c2nc(-c2ccc(C(=O)NC4CC4)cc2)n3C(C)C)cc(OC)c1OC | 0 | 0
N[C@@H](Cc1ccc(Br)cc1)C(=O)N1CCC(c2nc(-c3ccncc3)no2)C1 (stereo partly specified) | 0 | 0
c1ccc(Nc2nc(Nc3ccc(N4CCOCC4)cc3)c3[nH]cnc3n2)nc1 | 0 | 0
Cc1cc(NCCc2ccc(O)cc2)nc(N2CCN(Cc3ccc4c(c3)OCO4)CC2)n1 | 37.0 | 0 | TruHits interf=0
FC(F)(F)c1ccc(Cn2cnc3c(Nc4ccc(N5CCOCC5)cc4)nc(Nc4ccc(N5CCOCC5)cc4)nc32)cc1 | 0 | 0
Cc1cc(NCc2cccc(C(F)(F)F)c2)nc(Nc2cccc(N(C)C)c2)n1 | 40.1 | 0 | TruHits interf=0
O=c1c(-c2ccc(O)cc2)coc2cc(O)cc(O)c12 | - | 0
